Results: PubChem BioAssay AID488841 (Sanford-Burnham Center for Chemical Genomics, 2010)
The whole screen tested about 1,400 compounds, of which about 380 (27%) were called active. Some of the results follow. Values without a mark were called inactive.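 Rule for the calls: active = mean inhibition above 50% across duplicate retests at 10 µM; inactive = the rest.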

Assay: inhibition of NALP1/ASC/caspase-1 reporter signal in yeast, confirmation, NALP1 inhibitor project, S. cerevisiae, luminescence, single concentration (AID 488841);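 note: plate controls were DMSO in galactose medium for no effect and cells in plain SD medium for full effect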
Conditions: S. cerevisiae NALP1/ASC/Caspase-1 reporter, beta-gal luminescence; at 10 µM; stronger effect = higher value

Compound | inhibition
COc1ccc(C(=O)/C=C/Nc2ccc([N+](=O)[O-])cc2C)c(OC)c1 | 4.95%
CC(C)NCCOCCOc1ccc(Cl)cc1Br | 35.1%
CCN(CC)CCCOc1ccc(Cl)c(Cl)c1 | 44.2%
Cc1nc(/N=C(\N)NC(=O)N2c3ccccc3Sc3ccccc32)nc2ccccc12 | 44.3%
Cc1c([N+](=O)[O-])c(C(=O)Nc2ccc3c(c2)OCCO3)nn1C | 27.4%
c1ccc(Nc2ccccn2)cc1 | 27.3%
CC(=O)N(C1=C(Cl)C(=O)c2ccccc2C1=O)C1CCCCC1 | 58% (active)
O=C(NN1C(=O)c2cc(Br)ccc2NC1c1cc(Br)cc(Br)c1O)c1ccncc1 (stereo unspecified) | 64.8% (active)
COc1ccccc1NC1=C(N2CCCCC2)C(=O)c2ccccc2C1=O | 49.1%
CCNc1c(C(=O)O)ccc2c1C(=O)c1ccccc1C2=O | 32.4%
Cc1sc2nc(SCC(=O)NCc3ccco3)n(Cc3ccccc3)c(=O)c2c1C | 24.6%
O=C(O)CCCCc1nc2ccccc2s1 | 14.6%
Nc1c2c(nc3sc4c(c13)CCCC4)CCCCCC2 | 32.1%
COc1ccc(N2C(=O)C(Cl)=C(Nc3c(C)n(C)n(-c4ccccc4)c3=O)C2=O)cc1 | 36.8%
CC(C)NC(=O)CSc1nc(-c2ccccc2)cs1 | 56.1% (active)
CC1(O)N(Cc2ccccc2)C(=O)OC12CCCCC2 (stereo unspecified) | 29.2%
CSc1ccc2c(c1)N(CCC1CCCCN1C)c1ccccc1S2 (stereo unspecified) | 71.1% (active)
Cc1cc2ncn(/N=C/c3ccc([N+](=O)[O-])s3)c2cc1C | 65.3% (active)
COC(=O)CCn1nnc(-c2ccc(C(C)C)cc2)n1 | 38.5%
CCOC(=O)c1ccc(NC(=O)c2nccnc2C(=O)O)cc1 | 18.4%
c1ccc(-c2cccc(-c3ccccn3)n2)nc1 | 86.2% (active)
C/C(=N\N1CCN(c2ccc(Cl)cc2)CC1)c1ccco1 | 23.6%
CCOC(=O)c1c(C)[nH]c(C(=O)COC(=O)c2oc3ccccc3c2C)c1C | 23.3%
Fc1ccccc1-c1ccc(/C=N/Nc2nc3ccccc3[nH]2)o1 | 60.4% (active)
NNC(=S)NCc1cccnc1 | 24.5%
O=[N+]([O-])c1ccc2nc(-c3ccccn3)[nH]c2c1 | 47.6%

Compound | inhibition
CCN(CC1COc2ccccc2O1)S(=O)(=O)c1ccc(C)cc1 (stereo unspecified) | 39.2%
Cc1cc(N2CCOCC2)ccc1/C=C\[N+](=O)[O-] | 41.6%
OC(CNCCc1ccc(C(F)(F)F)cc1)COc1cccc2ccccc12 (stereo unspecified) | 65.5% (active)
COCCn1c(SCC(=O)NC(=O)NC(C)(C)C)nc2ccccc21 | 27.5%
O=C(CN1CCc2ccccc2C1)NCc1ccco1 | 18.9%
N/C(Cc1cccs1)=N\OC(=O)COc1ccccc1Cl | 45.7%
Oc1c(I)cc(Cl)c2cccnc12 | 56.2% (active)
O=[N+]([O-])c1ccc(NC(=S)NCCc2ccc(F)cc2)cc1 | 85.5% (active)
O=C1c2ccccc2-c2cccc(NS(=O)(=O)c3ccc(C(F)(F)F)cc3)c21 | 23.4%
CCCCOc1ccc(C(=O)CCN2CCCCC2)cc1 | 41.4%
COc1ccc2[nH]c(C)c(CCNC(=S)Nc3cc(C)cc(C)c3)c2c1 | 30%
CCn1c(C)[n+](CC(O)COCC2CC=CCC2)c2ccccc21 (stereo unspecified) | 40%
CC(C)COC(=O)Nc1nnc(SCc2ccccc2F)s1 | 49.2%
N#CC1(C#N)CC(C=O)=C(N)C1(C#N)CC(=O)C12CC3CC(CC(C3)C1)C2 (stereo unspecified) | 36.1%
CCOc1ccccc1C1CC(=O)NC(SCC(=O)Nc2nccs2)=C1C#N (stereo unspecified) | 10.4%
CN1CCN(S(=O)(=O)c2ccc(NC(=S)NC(=O)C(C)(C)C)cc2)CC1 | 26.6%
COc1cc(OC)nc(-n2ncc(Br)c(Br)c2=O)n1 | 50% (active)
O=[N+]([O-])c1cc(Cc2ccccc2)cc(C=Nc2ccc(N3CCOCC3)cc2)c1O | 47.5%
C=CCNCCCCOc1ccc(Br)cc1C | 41.7%
CC(C)N(C)CCOC(=O)c1ccccc1Br | 30.6%
Brc1cccc(OCCCCN2CCCCC2)c1 | 29.7%
O=C(Cn1nnc2ccccc21)OCC(=O)c1ccc(Cl)cc1 | 40.5%
Cc1oc(-c2ccccc2Cl)nc1CSc1nc2c(c(=O)[nH]1)CCC2 | 31.5%
Cc1cc(N/N=C/c2ccc(Cl)cc2)nc(NCc2ccccc2)n1 | 33.7%
CCN(C(=O)[C@@H]1CCCN1C(=O)c1cccs1)c1nc2cc(Cl)ccc2s1 | 46.8%
Clc1ccc2c(N/N=C/c3cccc(Br)c3)ccnc2c1 | 42.9%

Compound | inhibition
N/C(Cc1ccc(Cl)cc1Cl)=N\OC(=O)c1cccs1 | 51.2% (active)
COCCN=C1Sc2nc3ccc(C)cc3cc2CN1Cc1ccco1 | 45.9%
Cc1[nH][nH]c(=O)c1C(c1c(C)[nH][nH]c1=O)c1cn(Cc2ccc(Cl)c(Cl)c2)c2ccccc12 | 35.5%
Cc1ccc(C(=O)NCCc2cccc(Cl)c2)cc1[N+](=O)[O-] | 53.2% (active)
O=[N+]([O-])c1ccc(N2CCN(c3ccc(Cl)nn3)CC2)c(Cl)c1 | 29.9%
COc1cc(CNC2CCCCCCC2)cc(Br)c1OCC#N | 38.8%
Cc1ccc(/C(N)=N/OC(=O)c2ccc(Cl)cc2Cl)cc1 | 36%
O=C(O)Cn1nc(-c2ccccc2)oc1=O | 27.4%
CN1CCc2cccc3c2[C@H]1Cc1ccc(O)c(O)c1-3 | 42.5%
CCN(CC)C1CC(=O)N(c2cccc(C)c2)C1=O (stereo unspecified) | 57.5% (active)
OC(CN1CCN(Cc2ccccc2)CC1)Cn1c2ccccc2c2ccccc21 (stereo unspecified) | 63.1% (active)
COc1ccc(-c2nc(CCNC(=O)c3cccs3)cs2)cc1 | 41.9%
O=CC1=C(c2ccccc2)Oc2ccccc2O1 | 94.8% (active)
CC1CN(C(=O)Nc2ccc3c(c2)OCO3)CC(C)O1 (stereo unspecified) | 30.4%
O=[N+]([O-])c1cc(C(F)(F)F)ccc1NCCc1c[nH]c2ccc(O)cc12 | 51.8% (active)
S=C(NCCc1ccccc1)Nc1ccc(Br)cc1 | 70.2% (active)
CCSc1nnc(-c2ccncc2)n1Cc1ccccc1 | 35.8%
C=CCc1cc(Cl)ccc1OCCOCCNCCOC | 41.8%
CC(C)C(NS(=O)(=O)c1ccc2c(c1)oc(=O)n2C)C(=O)N1CCN(C2CCCCC2)CC1 (stereo unspecified) | 25.9%
Cc1[nH]n(-c2ccccc2)c(=O)c1C(C[N+](=O)[O-])c1ccc(Cl)cc1 (stereo unspecified) | 77.5% (active)
CC(NC(=O)c1ccc(F)cc1)C(=O)NC1=NCCS1 (stereo unspecified) | 22.1%
CC1CCCN(CCOCCSc2ccccc2)C1 (stereo unspecified) | 39.5%
Cc1cc(C)c(S(=O)(=O)N(CC(=O)O)CC(=O)O)c(C)c1 | 25.9%
COc1ccc(-c2nc(N)n(S(=O)(=O)c3ccc(C)cc3)n2)cc1 | 44.7%
CCCN(CCC)C(=O)Cn1c(=O)n(CCCCC(=O)NCc2ccco2)c(=O)c2ccccc21 | 29.8%
O=C(/C=C/c1ccc(F)cc1)NCCc1ccc2c(c1)OCCO2 | 49.3%

Compound | inhibition
CCc1cccc(C)c1NC(=S)NCCc1c(C)[nH]c2ccc(C)cc12 | 34.2%
CCc1cc(OCCCCNCc2ccccc2)ccc1Cl | 43.2%
COc1ccc(OC)c(S(=O)(=O)Nc2ccc(O)c3ccccc23)c1 | 32.9%
CCN1/C(=C/c2ccc3cc(C)ccc3[n+]2CC)Sc2ccccc21 | 101% (active)
COc1ccc(Cl)cc1C(=O)O/N=C(\N)c1ccc(Cl)cc1 | 35.3%
COc1ccc(N(CCC#N)S(=O)(=O)c2ccc(Cl)cc2)cc1 | 26.2%
c1ccc(-c2ccc(-c3cn4c(n3)CCC4)cc2)cc1 | 85.2% (active)
Cc1c(Cl)cccc1NC(=O)c1cccc(OC(F)F)c1 | 53% (active)
CC(C)(C)c1cc2cccnc2n1Cc1cccc(Cl)c1 | 35.9%
O=C1O/C(=C/c2ccccc2)c2ccccc21 | 73.8% (active)
Cc1ccc2oc(-c3ccc(NC(=O)c4cccnc4)cc3)nc2c1 | 44.6%
O=C1Cc2ccccc2C(=O)N1OCc1ccc(Cl)cc1Cl | 26.8%
CC1=NN(c2ccc(C)cc2C)C(=O)C1C(c1cccc(O)c1)C1C(=O)N(c2ccc(C)cc2C)N=C1C (stereo unspecified) | 38%
CC1=C(C(=O)Nc2ccc(Cl)cc2)C(c2ccncc2)C(C#N)=C(SCC(N)=O)N1 (stereo unspecified) | 32.1%
CC(NC(=O)Nn1cnnc1)(C(F)(F)F)C(F)(F)F | 9.3%
O=C(/C=C/c1ccccc1Cl)c1ccc[nH]1 | 73% (active)
CCOc1cc(C(=O)OCC(=O)Nc2ncc(Cl)c(C)c2Cl)ccc1OCC(=O)N1CCOCC1 | 27.4%
CC(NC(=O)/C(C#N)=C/c1ccc([N+](=O)[O-])o1)c1ccccc1 (stereo unspecified) | 52.1% (active)
COC(=O)c1ccc(NC(=O)C(=O)N2CCCC2)cc1 | 45.1%
O=C(CN1CCSC1=NCc1ccccc1)c1ccc(Cl)c(Cl)c1 | 52.2% (active)
CCOC(=O)c1c(C)n(C)c2ccc(OC)c(NC(=O)CN3CCN(C4CCCCC4)CC3)c12 | 23.2%
N#C/C(=C/c1cccs1)c1nc2ccccc2[nH]1 | 89% (active)
O=C(N/N=C/c1cc2c3c(c1O)CCCN3CCC2)c1ccccc1O | 25.8%
